This excerpt belongs to a sample that is enriched for hits.
Methyltransferases: Primary Screen for Target Class Profiling of Small Molecule Inhibitors of Methyltransferases | hit rate 3.9% among 25,000 | purified enzyme, MTase-Glo SAH luminescence; stronger effect = lower value | calls only at 40 µM; call rule not given here
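Each enzyme was assayed with SAM and its substrate. SAH formation detected by MTase-Glo luminescence; single-point 40 uM screen[…].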
* hit, by the source's call; i = inactive; + = active, no number. % is set by controls: 0 for no effect and ±100 for the full control effect.

SMILES | Methyltransferases
Cc1ccc(C)c(C(=O)Cn2nc3n(C)c(=O)c4ccc(C(=O)NC5CCCCC5)cc4n3c2=O)c1 | i
COc1ccc(OC)c2c1cc1n2CC(C)(C(=O)NC2CCCCC2)N(Cc2cccnc2)C1=O (stereo unspecified) | +
O=C(NC1CCCN(c2cc(N3CCCC3)ncn2)C1)c1ccco1 (stereo unspecified) | i
COc1ccccc1NC(=O)c1sc(=S)n2c1[nH]c(=O)c1cc(Cl)ccc12 | i
CC(C)OCCCn1c(=O)c2ccccc2n2c(SCc3ccccc3Cl)nnc12 | i
CC1CCN(S(=O)(=O)c2ccc3c(ccn3CCC(=O)N3CCN(c4ccccc4)CC3)c2)CC1 | i
COc1ccc(CN2C(=O)c3cc(-c4ccc(C(C)C)cc4)nn3CC2(C)C(=O)NCCC(C)C)cc1 (stereo unspecified) | i
Cc1cccc(Cn2nc3n(CCC(C)C)c(=O)c4ccc(C(=O)NC5CCCC5)cc4n3c2=O)c1 | i
Clc1ccc(C(c2ccc(Cl)cc2)n2cc[n+](CC(OCc3ccc(Cl)cc3Cl)c3ccc(Cl)cc3Cl)c2)cc1 (stereo unspecified) | +
COc1ncccc1-c1nc(-c2c(C)noc2C)cc2cc(CN(C)C)oc12 | i
Cc1ccc(CNC(=O)c2ccc3c(=O)[nH]c4c(C(=O)NC(C)C)sc(=S)n4c3c2)cc1 | +
CC1(C(=O)NC2CCCCCC2)Cn2c(cc3occc32)C(=O)N1Cc1ccccc1 (stereo unspecified) | i
C=C1C(=O)OC2CC(COC(=O)C(C)C)=C(C(C)CCCOC(C)=O)[C@@H](OC(C)=O)C12 (stereo partly specified) | i
CCCCCNC(=O)c1ccc2c(=O)nc3c(-c4cccc(F)c4)n[nH]n3c2c1 | i
CCC1c2ccc(C)n2CCN1C(=O)NCc1ccc(C)cc1 (stereo unspecified) | i
COC(=O)C1=CO[C@@H](O[C@@H]2O[C@H](CO[C@@H]3O[C@H](COC(=O)/C=C/c4cc(OC)c(O)c(OC)c4)[C@@H](O)[C@H](O)[C@H]3O)[C@@H](O)[C@H](O)[C@H]2O)[C@@H]2C(CO)=CC[C@H]12 | +
Cc1cc2c(cc3n2CC(C)(C(=O)NC2CCCCC2)N(CC(C)c2ccccc2)C3=O)o1 (stereo unspecified) | i
O=C1NC(=O)C(c2ccccc2[N+](=O)[O-])=C1Nc1ccc(O)c(Cl)c1 | +
Cc1ccc2c(c1)c(=O)[nH]c1c(C(=O)NCc3ccc4c(c3)OCO4)sc(=S)n12 | +
CCOC(=O)c1cc2n(n1)CC(C)(C(=O)NC1CCCCC1)N(CCc1cccs1)C2=O (stereo unspecified) | i
COC(=O)CC1OC(C)C2=C(O)c3c(O)cccc3C(=O)C23OC13 (stereo unspecified) | +
CC(C)OCCCn1c(=O)c2ccccc2n2c(SCC(=O)Nc3cc(F)ccc3F)nnc12 | i
CN1C(=O)c2cc(C(=O)NCCc3ccc(Cl)cc3)nn2CC1(C)C(=O)NCc1ccccc1 (stereo unspecified) | i
CC1(C(=O)NC2CCCCCCC2)Cn2c(ccc2-c2ccccc2)C(=O)N1CCN1CCOCC1 (stereo unspecified) | i
CN1C(=O)c2cc(C(=O)NC3CCN(Cc4ccccc4)CC3)nn2CC1(C)C(=O)NCc1ccccc1 (stereo unspecified) | i
SMILES | Methyltransferases
CCCCNc1ncc(-c2ccc(CN3CCOCC3)cn2)c(NC2CCC(O)CC2)n1 (stereo unspecified) | i
CC1CCC2(CO)C(C(=O)O)=CCCC2C1(C)CCc1ccoc1 (stereo unspecified) | +
CCOC(=O)C(Cc1c[nH]c2ccccc12)NC(=O)c1ccc(Br)cc1 (stereo unspecified) | i
COc1ccc(CNC(=O)CCC2CCCN(C(=O)CCN3CCCCO3)C2)c(OC)c1 (stereo unspecified) | i
CN1C(=O)[C@H]2CN(Cc3cn[nH]c3-c3ccc(F)cc3)C[C@H]2C1=O | i
CCCn1c(=O)c2ccc(C(=O)NC(C)CC)cc2n2c(SCC(=O)Nc3ccc(F)cc3)nnc12 (stereo unspecified) | i
CCCn1c(=O)c2cc(F)ccc2n2c(SCC(=O)Nc3ccc4c(c3)OCCO4)nnc12 | i
CC1(C)[C@H]2CC[C@@H](CNC(=O)c3ccc4ccccc4n3)[C@@H]1C2 | i
COc1cc(Nc2c(C#N)cnc3cc(OCCCN4CCN(C)CC4)c(OC)cc23)c(Cl)cc1Cl | +
C=C(C)C(=O)OC1CC2(C)OC(=CC2=O)C(=C)CC2OC(=O)C(COC)C12 (stereo unspecified) | +
CCCn1c(=O)c2ccc(C(=O)NC(C)C)cc2n2c(SCC(=O)NCc3ccccc3)nnc12 | i
COc1ccc(NC(=O)N2CCn3c(C)ccc3C2C(C)C)cc1 (stereo unspecified) | i
CC1=CC(=O)CC(C)(C)[C@@]1(O)/C=C/C(C)O[C@@H]1O[C@H](CO)[C@@H](O)[C@H](O)[C@H]1O (stereo partly specified) | i
Cc1ccc(C)c(N2C(=O)c3cc(C4CC4)nn3CC2(C)C(=O)NC2CCCCCC2)c1 (stereo unspecified) | i
CCCCNC(=O)CCn1ccc2cc(S(=O)(=O)N3CCCCC3)ccc21 | i
CC(C)CCn1c(=O)c2ccc(C(=O)NC3CCCCC3)cc2n2c(=O)n(Cc3ccccc3F)nc12 | i
CC1(C(=O)NC2CCCC2)Cn2c(ccc2-c2ccco2)C(=O)N1Cc1cccc(Cl)c1 (stereo unspecified) | i
CC1(C(=O)NC2CCCC2)Cn2c(cc3ccccc32)C(=O)N1Cc1ccccc1F (stereo unspecified) | i
CC(C)C(=O)N(Cc1ccco1)S(=O)(=O)c1ccc2c(c1)n(C)c(=O)n2C | i
Cc1ccc(CN2C(=O)c3cc4ccccc4n3CC2(C)C(=O)NCCC(C)C)o1 (stereo unspecified) | i
C=CC(=O)N1CCN(C(=O)CNc2cc(-c3ccccc3Cl)c(Cl)cc2OC)CC1 | i
CS(=O)(=O)N1CCc2c(-c3cnc(N)nc3)nc(N3CCOCC3)nc21 | i
O=C(Nc1cccc(Cl)c1)N1Cc2c(sc3c2CCCC3)-n2cccc2C1c1ccccc1 (stereo unspecified) | i
COC(=O)c1ncn2c1C(=O)N(Cc1ccc(OC)cc1)C(C)(C(=O)NC1CCCCCC1)C2 (stereo unspecified) | i
CN1C(=O)c2cc(C(=O)NCc3ccc(F)cc3)nn2CC1(C)C(=O)NCc1ccc(F)cc1 (stereo unspecified) | i
SMILES | Methyltransferases
Cc1ccc(CNC(=O)Cn2nc3n(CC(C)C)c(=O)c4ccccc4n3c2=O)cc1 | i
CCN(CC)CCCNC(=O)CCc1nnc2n(Cc3ccc(Cl)cc3)c(=O)c3ccccc3n12 | +
Cc1ccc(O)c(N=Nc2ccccc2)n1 | +
CCc1cc2c(cc3n2CC(C)(C(=O)NC2CCCCCC2)N(C(C)CCc2ccco2)C3=O)s1 (stereo unspecified) | i
COc1ccc(CN2CCc3nc(C(=O)NCCOc4ccccc4)oc3CC2)cn1 | i
CC(CNc1nc2c(-c3ccccc3)nnn2c2ccccc12)c1ccccc1 (stereo unspecified) | i
COc1cccc(CN2C(=O)c3cc4ccccc4n3CC2(C)C(=O)NC2CCCC2)c1 (stereo unspecified) | i
CCOc1ccc(CNC(=O)C(C)n2ccc3cc(S(=O)(=O)N4CCCC4)ccc32)cc1OC (stereo unspecified) | i
CCCN1C(=O)c2c(C(=O)NCc3ccc(OC(C)C)cc3)ncn2CC1(C)C(=O)NC1CCCC1 (stereo unspecified) | i
N#CC(C#N)=C(N)/C(C#N)=C/c1ccc(O)cc1 | i
CCCn1c(=O)c2ccc(C(=O)NC3CCCC3)cc2n2c(=O)n(Cc3cc(C)ccc3C)nc12 | i

Screening data: PubChem BioAssay, National Center for Advancing Translational Sciences (NCATS)
